Test results: PubChem BioAssay (NCATS)
Inconclusive results are not listed. Where a call stands in place of a potency, no number is given. Unmarked numbers belong to inactive results. Activity calls are given as the source filed them. The call rests on the fitted dose curve; in most records, active means well fitted inhibition curve with a large enough effect; inconclusive means small, poorly fitted or top-dose-only effect; inactive means flat fitted curve, though single readings scatter.

What follows are molecules tested against Calcium and integrin-binding protein 1 (Homo sapiens) (UniProt Q99828) (assay: Primary qHTS for Identification of Calcium Integrin Binding Protein 1 (CIB1) Competitor (AID 1508620; further: top concentration of the series differs between compounds)). Settings: CIB1-GST / FITC-alphaIIb peptide fluorescence polarization; series mostly up to 57.7 µM.
Chain of Calcium and integrin-binding protein 1 (Homo sapiens) (Q99828 whole entry, looked up): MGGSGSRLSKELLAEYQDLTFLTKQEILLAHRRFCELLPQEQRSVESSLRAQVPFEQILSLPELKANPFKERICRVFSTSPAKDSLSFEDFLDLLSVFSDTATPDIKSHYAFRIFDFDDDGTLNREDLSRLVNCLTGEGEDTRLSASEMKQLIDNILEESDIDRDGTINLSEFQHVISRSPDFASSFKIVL
How it was run: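 Fluorescence polarization competition: GST-tagged CIB1 (1 uM final) preincubated with compound 15 min at room temperature, then FITC-labelled alphaIIb peptide (100 nM final) added. After 15 min at room temperature, polarization read at Ex 480/Em 540.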
With NC1Nc2ccccc2C1(N)CC1NC(=O)C(Cc2ccccc2)NC(=O)C(Cc2ccccc2)NC1=O (configuration not stated) the Potency was “inactive”. With O=C(O)c1ccc(NC(=O)[C@H](CC2CCCC2)n2cnc(C(F)(F)F)c2)nc1 the Potency was “inactive”. For C/C(=C\CCC1(C)C2CC3C(C2)C31C)C(=O)O (configuration not stated), the Potency was “inactive”. In the case of CCC(C)/C=C(C)/C=C/C1=CC2=C(Cl)C(=O)C(C)(OC(C)=O)C(=O)C2=CN1C(CC(=O)O)C(=O)O (configuration not stated), the Potency is reported as “inactive”. CC(C)c1ccc2c(c1)CCC1[C@](C)(C(=O)O)CCC[C@]21C (some centres not stated) was tested, and the Potency was “inactive”. For COCC1OC(n2cnc3c(=O)[nH]cnc32)C(O)C1O (configuration not stated), the Potency was “inactive”. For OCC(O)C(c1c[nH]c2ccccc12)c1c[nH]c2ccccc12 (configuration not stated), the Potency was “inactive”. COc1cc(CC2COC(c3ccc(OC4OC(CO)C(O)C(O)C4O)c(OC)c3)C2CO)ccc1O (configuration not stated) was tested, and the Potency was “inactive”. C/C=C(/C)C(=O)OC1C(OC(C)=O)C23C(O)OC4(CCC5C6(C)CCC(OC7OC(C(=O)O)C(O)C(OC8OC(CO)C(O)C(O)C8OC8OC(C)C(O)C(O)C8OC8OCC(O)C(O)C8O)C7OC7OC(CO)C(O)C(O)C7O)C(C)(C)C6CCC5(C)C4(C)CC2OC(C)=O)C3CC1(C)C (configuration not stated) was tested, and the activity change, negative = inhibition was 3.17% [at 12.4 µM]. Fc1cccc(CN(C2=NCCN2)c2c(Cl)cccc2Cl)c1 was tested, and the Potency was “inactive”. For CC1(C(=O)O)CC[C@]2(C(=O)OC3OC(CO)C(O)C(O)C3O)CC[C@]3(C)C(=CCC4[C@@]5(C)CC[C@H](OC6OCC(O)C(O)C6OC6OC(CO)C(O)C(O)C6O)C(C)(C)C5CC[C@]43C)C2C1 (some centres not stated), the Potency was “inactive”. C[C@@H]1O[C@@H](O[C@H]2[C@H](O[C@H]3[C@H](O[C@H]4CC[C@@]5(C)C(CC[C@]6(C)C5CC=C5[C@@H]7CC(C)(C)C[C@@H](O)[C@]7(C)CC[C@]56C)[C@@]4(C)CO)O[C@H](C(=O)O)[C@@H](O)[C@@H]3O)O[C@H](CO)[C@H](O)[C@@H]2O)[C@H](O)[C@H](O)[C@H]1O (some centres not stated) was tested, and the Potency was “inactive”.
